In PubChem BioAssay AID624256 (NMMLSC, 2012) one finds GFP+ MAC1+ double positive, outcome and normalized GFP-positive differentiation data, which are given here for 42 molecules.

Structures are written as SMILES. In all, about 360,000 compounds went through this assay and about 3,700 (1%) were called active. Another 2% or so got no clear call; they are omitted.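 How the source made its calls: active means normalized GFP-positive differentiation at or above the plate's own cutoff, the solvent-only control mean plus 3 SD; inconclusive means no clear call, values can overlap the other calls; inactive means the rest.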 Many of the other results were omitted from the sample, so actives are more common in it than they were.

This test is described as follows: induction of myeloid progenitor differentiation, primary screen, cell-based, flow cytometry, MLPCN library (AID 624256).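 On GFP+ MAC1+ double positive: cells exposed to compound for four days before flow analysis.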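 On normalized GFP-positive differentiation: cells exposed to compound for four days before flow analysis; 0% = DMSO wells and 100% = fulvestrant positive control at 5 µM.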 As to conditions: ER-HoxA9 myeloid progenitors, lysozyme-GFP differentiation, at 10 µM; GFP+ MAC1+ double positive: measured here: differentiation confirmed by MAC1 staining, stronger effect = higher value; normalized GFP-positive differentiation: stronger effect = higher value. (A flow cytometer gives signals particle by particle.)
Take `CCCCn1nnnc1C(c1cccc(OC)c1OC)N1CCN(C/C=C/c2ccccc2)CC1` (centres undefined): the GFP+ MAC1+ double positive was determined as 1% and the call was inactive.

In the case of `C=CCOc1ccc(/C=C/C(=O)OCC(=O)NC(C)c2ccc(F)cc2)cc1` (centres undefined), the GFP+ MAC1+ double positive is 0.7% and the molecule was called inactive.

As for `CCOC(=O)N1CCN(C(=O)c2ccc3c(=O)n(CCc4ccc(OC)c(OC)c4)c(=O)[nH]c3c2)CC1`, the GFP+ MAC1+ double positive turned out to be 6.8% and the normalized GFP-positive differentiation was 56% (active).

With `Cc1ccc(S(=O)(=O)N2CC[C@H]3[C@@H](C2)C(=O)C[C@@H](c2ccccc2)N3S(=O)(=O)c2ccc(C)cc2)cc1`, the GFP+ MAC1+ double positive is 2.5% and the outcome was inactive.

For the molecule `Nc1nc(NCC2CCCO2)nc(Nc2ccccc2F)c1[N+](=O)[O-]` (centres undefined), the GFP+ MAC1+ double positive turned out to be 0.2% and the molecule was classed as inactive.

On to `COC(=O)[C@]12CCCCC=C1N(CCC1=CCCCC1)C(=O)[C@H](CC(=O)N1CCSCC1)C2`, for which the GFP+ MAC1+ double positive turned out to be 0.5% and the outcome was inactive.

`Cc1ccc(S(=O)(=O)N(C)c2nc3ccccc3n3c(C(C)C)nnc23)cc1`: the GFP+ MAC1+ double positive came to 2% and the normalized GFP-positive differentiation is 94.1% (active).

As to `O=C(NNc1c2ccccc2nc2ccccc12)c1cc2ccccc2cc1O`, the GFP+ MAC1+ double positive was found to be 2.5% and the normalized GFP-positive differentiation was 28.5% (active).

As to `CCC(C(=O)NC(C)(C)C)n1c(-c2ccccc2)nc2ccccc21` (centres undefined), the GFP+ MAC1+ double positive is 2% and the molecule was classed as inactive.

As for `CC(C)(C)C1CCC(=O)N2CCC[C@]2(c2ccccc2)C1` (some centres undefined), the GFP+ MAC1+ double positive turned out to be 1% and the molecule was called inactive.

Take `CCOc1ccc(/C=C(/C#N)c2nnc(N3CCOCC3)n2-c2ccccc2)cc1OC`: the GFP+ MAC1+ double positive came out at 0.8% and the molecule was classed as inactive.

On to `Cc1nc2c(OCC(=O)C(C)(C)C)cccn2c1N(C)Cc1cccs1`, for which the GFP+ MAC1+ double positive was 2.1% and the outcome was inactive.

Take `OC(c1nc2ccc(F)cc2[nH]1)C(O)c1nc2ccc(F)cc2[nH]1` (centres undefined): the GFP+ MAC1+ double positive was determined as 0.4% and the result was inactive.

Turning to `CC1(C)OC(=O)C2=C(C[C@@H](C3CC3)O[C@H]2CCc2cccc(Cl)c2)O1`, the GFP+ MAC1+ double positive worked out at 0.7% and the result was inactive.

With `COC(=O)[C@]12CCCCC=C1N(Cc1ccc3c(c1)OCO3)C(=O)[C@H](CC(=O)NCc1cccs1)C2`, the GFP+ MAC1+ double positive worked out at 0.4% and the molecule was called inactive.

As for `Cc1ccc(S(=O)(=O)N2CCCCC2)cc1NC(=O)c1cccnc1`, the GFP+ MAC1+ double positive was 1.2% and the molecule was classed as inactive.

Regarding `COCCNC(=O)C1C(=O)Nc2ccccc2C(=O)N1c1ccc2c(c1)OCCO2` (centres undefined), the GFP+ MAC1+ double positive was 3.1% and the result was inactive.

As for `CCc1ccc(C(=O)OCC(=O)Nc2cccc(S(=O)(=O)NC3=NCCCCC3)c2)cc1`, the GFP+ MAC1+ double positive stood at 0.1% and the molecule was called inactive.

For `CC(C)c1ccc(-c2noc(C3CCCN(S(C)(=O)=O)C3)n2)cc1` (centres undefined), the GFP+ MAC1+ double positive came out at 2.8% and the result was inactive.

As for `COc1cccc(NC(=O)[C@H](Cc2c[nH]c3ccccc23)NC(=O)[C@@H]2Cc3ccccc3CN2)c1`, the GFP+ MAC1+ double positive was found to be 5.1% and the normalized GFP-positive differentiation is 8.43% (active).

Consider `C=C1C(=O)[C@]23C[C@H]1CCC2[C@@]1(C)C(C[C@@H]3O)[C@](C)(C(=O)O)CC[C@@H]1O` (some centres undefined), for which the GFP+ MAC1+ double positive came to 3.8% and the normalized GFP-positive differentiation was 13.1% (active).

Regarding `COc1cc(N2CCCC2)c(OC)cc1/C=C(/C#N)c1cccc(Br)c1`, the GFP+ MAC1+ double positive was determined as 15% and the normalized GFP-positive differentiation was 258% (active).

For the molecule `Fc1cccc(Cl)c1COc1ccc(-c2nnco2)cc1`, the GFP+ MAC1+ double positive was 1.8% and the molecule was classed as inactive.

For the molecule `CC(=O)OCC(C)n1c(=O)c2ccccc2n1C(C)=O` (centres undefined), the GFP+ MAC1+ double positive was 1% and the call was inactive.

Take `CCOC(=O)[C@]12CCCC=C1N(CCC1=CCCCC1)C(=O)[C@H](CC(=O)NCCCCc1ccccc1)C2`: the GFP+ MAC1+ double positive was 2.2% and the outcome was inactive.

Consider `CCC(C)CN1C(=O)CSCC1(C)C(=O)NCc1ccccc1` (centres undefined), for which the GFP+ MAC1+ double positive amounted to 1.5% and the outcome was inactive.

As for `CC1(C(=O)NS(=O)(=O)Cc2cccc(Cl)c2)CCN1C(=O)Cc1ccc(Cl)cc1Cl` (centres undefined), the GFP+ MAC1+ double positive was determined as 0.5% and the result was inactive.

Take `COc1ccc(Cn2c(=S)[nH]c3cc(C(=O)N4CCCCC4)ccc3c2=O)cc1`: the GFP+ MAC1+ double positive was 0.2% and the molecule was classed as inactive.

With `CCOc1ncccc1C(=O)NCCc1ccc(OC)cc1`, the GFP+ MAC1+ double positive was found to be 0.2% and the outcome was inactive.

As to `O[C@@H]1C[C@H](c2ccccc2)N(Cc2cccs2)C[C@H]1n1cc(C2CC2)nn1`, the GFP+ MAC1+ double positive was 0.6% and the result was inactive.

As to `Cc1ccc(C(=O)OCC(=O)N2CCCCCC2)cc1S(=O)(=O)N1CCOCC1`, the GFP+ MAC1+ double positive was found to be 0.9% and the molecule was classed as inactive.

Consider `O=C1NC[C@H](Cc2ccc(O)cc2)N(C[C@H]2CCCN2C[C@H](Cc2ccccc2)N2C[C@H](Cc3ccccc3)N(CCc3ccccc3)C(=O)C2=O)C1=O`, for which the GFP+ MAC1+ double positive worked out at 1% and the molecule was called inactive.

Regarding `C=CCn1c(SCc2cccc(F)c2)nc2cc(C(=O)N3CCC(C(N)=O)CC3)ccc2c1=O`, the GFP+ MAC1+ double positive turned out to be 0.5% and the molecule was called inactive.

As for `COC(=O)C1=CN(c2c(C)cc(C)cc2C)C(N)=C(C#N)C1c1cccc(F)c1` (centres undefined), the GFP+ MAC1+ double positive was 1.5% and the result was inactive.

Turning to `COc1ccc(CCCNC(=O)C2Cc3c(-c4cccc(C(N)=O)c4)ccnc3O2)cc1` (centres undefined), the GFP+ MAC1+ double positive turned out to be 0.5% and the outcome was inactive.

As for `Cc1cc(=O)oc2c3c(cc(OCC(=O)NCC(O)c4ccccc4)c12)OC(C)(C)CC3` (centres undefined), the GFP+ MAC1+ double positive is 7.8% and the result was inactive.

Turning to `COc1ccc(S(=O)(=O)N2CCOCC2)cc1C(=O)NC1CCCCC1`, the GFP+ MAC1+ double positive is 0.6% and the call was inactive.

As for `O=C1CCCCN1CCCC(=O)N1CCCC(Nc2ccc(F)cc2)C1` (centres undefined), the GFP+ MAC1+ double positive was found to be 45% and the normalized GFP-positive differentiation is 233% (active).

As to `Cc1ccc(COc2ccc(C(=O)NN)cc2)cc1`, the GFP+ MAC1+ double positive was 4.6% and the normalized GFP-positive differentiation is 335% (active).

On to `CS(=O)(=O)c1ccc2c(c1)SC1=NC(=O)/C(=C/c3ccco3)C(=N)N12`, for which the GFP+ MAC1+ double positive came to 6.9% and the outcome was inactive.

As to `CC1(C(=O)NCc2ccccc2)CSCC(=O)N1CCCN1CCOCC1` (centres undefined), the GFP+ MAC1+ double positive was found to be 4% and the result was inactive.

As to `O=C(/C=C/[C@H]1O[C@@H](n2ccc(=O)[nH]c2=O)[C@H](O)[C@@H]1O)NCc1ccccn1`, the GFP+ MAC1+ double positive turned out to be 1.5% and the call was inactive.
